# Screens deposited in PubChem BioAssay by several laboratories.
# Beta cell apopt = inhibitors of cytokine-induced beta cell apoptosis, primary screen, luminescence; INS-1E cytokine-induced death, ATP luminescence, 48 h; percent of positive-control rescue, neutral wells zero; protection from apoptosis, % (test concentration not listed); 0.8% of 300,000 active; AID 435005, 2010;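 active = Every replicate reaches about 75%, or at least half do and their mean reaches it too, limit read from the data; inconclusive = At least half of replicates reach the limit but their mean does not; inactive = Under half of replicates reach the limit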;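 also: 0% = cytokine-treated negative control wells and 100% = positive control rescue; higher means more ATP so stronger rescue from cytokine killing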
# MPTP inh = mitochondrial permeability transition pore inhibitors, primary screen, biochemical, isolated mouse mitochondria, absorbance. Ca2+ swelling absorbance, 30 min. inhibition, % at 10 µM. 1.4% of 360,000 active;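 active = inhibition of 50% or more, scaled per plate between neutral and stimulator controls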;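 also: 0% = DMSO wells given calcium and 100% = 1 mM EGTA wells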
# Calb FLC = C. albicans growth inhibition with fluconazole, primary screen, CaCi-2 strain, Alamar Blue fluorescence; C. albicans CaCi-2 (fluconazole-resistant clinical isolate) + fluconazole, 48 h; growth inhibition, % (no concentration beside the values); 0.57% of 300,000 active;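 active = growth inhibition above about 58% in most replicates, limit read from the data, passing the limit was not always enough; inconclusive = exactly half the replicates above a set limit; inactive = most replicates below a set limit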;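 also: all wells also contain fluconazole at 8 µg/ml as a sub-toxic cotreatment; 0% = median of DMSO wells and 100% = median of geldanamycin control wells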
# CSC inhib = cancer stem cell viability inhibitors, primary screen, luminescence. cancer stem cell-like cells viability. inhibition, % at 7.5 µM. AID 2717, 2010. 1.1% of 300,000 active; in the data active = inhibition above about 75%; inconclusive = no clear call, values can overlap the other calls; tested in HMLE shEcad cells
# Mdm2 MdmX PPI = inhibitors of human Mdm2-MdmX association, primary screen, cell-based, luminescence, split luciferase, SaOS-2, uHTS | Protein Mdm4 (Homo sapiens) + E3 ubiquitin-protein ligase Mdm2 (Homo sapiens), … | SaOS-2 split-luciferase Mdm2/MdmX complementation | inhibition, % at 8 µM | 3% of 330,000 active | AID 485346, 2010;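 active = inhibition of at least 50% at 8 µM in the primary screen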
# Target sequence (O15151 whole entry, looked up): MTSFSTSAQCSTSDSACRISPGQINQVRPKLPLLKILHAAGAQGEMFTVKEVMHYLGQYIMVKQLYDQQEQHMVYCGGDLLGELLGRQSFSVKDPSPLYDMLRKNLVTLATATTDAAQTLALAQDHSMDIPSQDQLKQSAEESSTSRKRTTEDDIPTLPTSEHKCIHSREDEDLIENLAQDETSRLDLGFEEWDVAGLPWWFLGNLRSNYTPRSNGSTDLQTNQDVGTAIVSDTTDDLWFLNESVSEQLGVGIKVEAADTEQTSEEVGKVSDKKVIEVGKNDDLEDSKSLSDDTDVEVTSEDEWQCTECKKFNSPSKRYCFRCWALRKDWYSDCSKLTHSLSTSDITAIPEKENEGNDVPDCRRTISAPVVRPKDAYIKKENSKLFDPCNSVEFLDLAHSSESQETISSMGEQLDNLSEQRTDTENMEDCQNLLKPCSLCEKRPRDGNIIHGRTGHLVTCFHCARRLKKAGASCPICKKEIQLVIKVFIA
# Target sequence (Q00987 whole entry, looked up): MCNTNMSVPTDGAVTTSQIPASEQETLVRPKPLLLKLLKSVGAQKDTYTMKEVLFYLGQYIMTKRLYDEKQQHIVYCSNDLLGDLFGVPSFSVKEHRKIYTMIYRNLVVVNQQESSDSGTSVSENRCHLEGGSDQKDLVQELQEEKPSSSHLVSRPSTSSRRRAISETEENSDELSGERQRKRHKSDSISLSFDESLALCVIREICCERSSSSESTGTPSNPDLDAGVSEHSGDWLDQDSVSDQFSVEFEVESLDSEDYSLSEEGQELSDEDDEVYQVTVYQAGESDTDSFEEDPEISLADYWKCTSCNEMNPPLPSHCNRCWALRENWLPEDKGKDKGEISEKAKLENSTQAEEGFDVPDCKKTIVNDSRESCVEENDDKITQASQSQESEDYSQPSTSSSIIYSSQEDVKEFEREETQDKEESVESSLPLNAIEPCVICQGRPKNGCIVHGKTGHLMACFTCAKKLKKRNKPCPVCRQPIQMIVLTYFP
# Mdm2 MdmX conf = Mdm2-MdmX complex disruptors, retested hits, confirmation, luminescence, single concentration; Mdm2-MdmX binding, luminescent assay; shares compounds with Mdm2 MdmX PPI; 55% of 10,000 active; inhibition, % at 8 µM; in the data active = inhibition above about 40%
# Full FLuc ctr = full-length luciferase signal inhibition, confirmation, counter-screen for Mdm2/MdmX interaction inhibitor project, cell-based, single concentration, SaOS-2; inhibition, % at 8 µM; 77% of 6,200 active; SaOS-2 full-length luciferase counterscreen, luminescence; shares compounds with Mdm2 MdmX PPI;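 active = mean inhibition at 8 µM reaching about 37%, which flags the compound as non-specific, limit read from the data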;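 also: p53-null SaOS-2 cells with luciferase driven by a doxycycline-inducible promoter; compound on cells about two nights before reading with doxycycline added after day one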
# * = called active by the depositor; ? = inconclusive; / = not tested or not shown. The list is not random: actives were taken first. Their share in the collection is about 4.8%.
SMILES,Beta cell apopt,MPTP inh,Calb FLC,CSC inhib,Mdm2 MdmX PPI,Mdm2 MdmX conf,Full FLuc ctr
Cc1oc(-c2ccc(Cl)cc2)cc1C(=O)NC1CCN(Cc2ccccc2)CC1,/,-0.2,-5.7,14.2,60.2*,28.2,/
CC(C)C(C)NC(=O)COc1ccc(-c2ccccc2)cc1 (stereo not drawn),4.1,4.0,2.0,18.8,-2.3,/,/
CC(C)(C)NC(=O)CSc1nc2ccc(Nc3nc(N4CCOCC4)nc(N4CCOCC4)n3)cc2s1,7.7,4.1,11.9,8.6,29.6,/,/
O=C(OCc1cn([C@@H]2CN(CC3CCCCC3)[C@@H](c3ccccc3)C[C@H]2O)nn1)c1ccccc1,/,-0.8,/,/,/,/,/
Cc1nc(N/N=C/c2ccc(O)cc2)c2cnn(-c3ccccc3)c2n1,1.2,2.3,58.3,-7.4,59.4*,-2.9,/
C#CCOCCOCCOCCNc1nc(N2CCN(C(=O)CCCCCCCCCCNC(=O)[C@H]([C@@H](C)CC)n3cc(CCCCCN)nn3)CC2)nc(N2CCN(C(=O)CCCCCCCCCCNC(=O)[C@@H]([C@H](C)CC)n3cc(CCCCCN)nn3)CC2)n1,114.8*,/,/,166.6*,100.3*,63.0*,1.3
COC(=O)c1ccc2[nH]c3cccc(/C(=C/c4ccccc4)c4ccccc4)c3c2c1,109.3*,2.5,5.1,128.8*,65.5*,11.3,/
O=C(NCc1ccc2c(c1)OCO2)c1nc(S(=O)(=O)Cc2ccccc2F)ncc1Cl,7.1,1.4,0.8,?,77.6*,52.2*,51.2*
COc1cc(/C=N/NC(=O)c2sc3nc(C)cc(C)c3c2N)ccc1O,24.6,2.0,47.2,15.3,72.7*,51.7*,64.1*
CC(C)(O)C#Cc1ccc([C@@H]2C[C@H]3CN(c4ccccc4)C(=O)[C@]34CCCN24)s1,33.0,3.3,-4.3,40.8,63.6*,41.4*,60.0*
Cc1cc2nc(C(C)(C)C)c(Cc3ccccc3C(F)(F)F)n2c(C)c1Br,/,2.4,/,/,/,/,/
Cc1cc(N2CCOCC2)n2ncc(-c3ccc(Cl)cc3)c2n1,-2.5,-0.1,13.1,21.4,62.1*,73.5*,194.6*
CN(Cc1ccccc1)C(=O)Cn1c(=O)c2cccn2c2cccnc21,-5.0,-1.3,-7.7,-1.9,9.4,/,/
CCOc1ccc(Cl)cc1-c1cc(C(=O)NC(C)C)[nH]n1,/,0.0,/,/,/,/,/
COc1ccc(Cc2c(-c3ccc(C#N)cc3)nc3c(Cl)cc(C(F)(F)F)cn23)c(C)c1,/,-0.2,/,/,/,/,/
CCOc1ccc(-n2c(N)c(C(=O)NCc3ccco3)c3nc4ccccc4nc32)cc1,-8.9,0.2,18.5,5.4,24.3,/,/
CC(C)(C)c1ccc(C(=O)O)c(C(=O)c2ccc(C(=O)O)cc2)c1,-5.0,0.3,3.1,-26.0,9.4,/,/
CC1(C)CC(c2nc(-c3ccc([N+](=O)[O-])cc3)cs2)CCO1 (stereo not drawn),-1.9,-1.2,-24.6,-9.5,-17.7,/,/
O=C(c1ccc2c(c1)[nH]c(=S)n1c3ccccc3nc21)N1CCN(c2cccc(Cl)c2)CC1,82.4*,-0.3,18.3,20.5,85.1*,5.2,/
Clc1cnc(N/N=C/c2ccncc2)c(Cl)c1,-3.4,-1.7,-8.7,1.1,4.9,/,/
Cc1c(Cl)sn(-c2ccc(Cl)cc2)c1=O,/,1.9,/,/,95.7*,99.3*,51.5*
O=C1[C@H]2[C@@H](c3ccc(F)cc3)N3C(=O)N(c4ccc(Br)cc4)C(=O)[C@@]3(Cc3ccccc3)[C@H]2C(=O)N1C1CCCCC1,12.8,0.5,5.3,8.1,83.6*,93.9*,26.6
CCc1ccc(CC2S/C(=C(\C#N)C(C)=O)NC2=O)cc1 (stereo not drawn),/,19.4,0.7,52.0,61.1*,74.1*,70.3*
Cc1cc2c(cc1C)C(c1ccccc1Br)CC(=O)N2 (stereo not drawn),-1.8,1.1,-3.3,7.3,16.5,/,/
O=c1[nH]c(/C=C/c2ccc(Br)cc2)nc2c1cnn2-c1ccccc1,-5.4,/,-3.2,/,83.2*,21.2,/
SMILES,Beta cell apopt,MPTP inh,Calb FLC,CSC inhib,Mdm2 MdmX PPI,Mdm2 MdmX conf,Full FLuc ctr
NS(=O)(=O)c1ccc(N=Nc2c(O)ccc3ccccc23)cc1,-6.3,-0.5,33.4,27.5,26.1,/,/
Cc1cc(C)c2c(N)c(C(=O)c3ccc(Cl)cc3Cl)sc2n1,15.9,0.0,-4.9,10.8,70.5*,75.2*,59.6*
O=C1CC(c2ccc3c(c2)OCO3)Sc2nc3ccccc3n21 (stereo not drawn),0.9,-1.1,-6.1,14.9,54.2*,67.0*,169.3*
COC(=O)C[C@H]1C=C[C@@H](NC(=O)Nc2c(C)noc2C)[C@@H](CO)O1,/,3.1,/,/,/,/,/
O=C1O[C@@H](c2ccccc2)C[C@@H](O)C(=O)CCCc2ccccc21,/,0.6,/,/,/,/,/
CCOc1ccccc1Nc1cc(C)c2cccc(C)c2n1,9.5,3.0,5.8,29.9,-11.1,/,/
O=C(CCCN1C(=O)/C(=C\c2cccc(Br)c2)SC1=S)Nc1cccnc1,-5.7,8.2,46.5,47.3,100.3*,85.5*,24.4
O=C(Nc1cccc(C(F)(F)F)c1)c1cccnn1,-1.1,0.1,-1.7,-3.6,-6.5,/,/
FC(F)(F)c1cnc(/C=C/Nc2ccccc2Cl)c(Cl)c1,-3.7,3.9,21.9,6.3,9.5,/,/
COc1ccc(/C=C/C(=O)NC(=S)NNC(=O)c2cnccn2)cc1,76.2*,-0.9,2.7,98.4*,74.1*,52.5*,53.4*
COc1ccc(CNC(=O)c2c(-c3c(F)cccc3Cl)noc2C)cc1,4.0,-0.9,-5.3,-6.5,-3.8,/,/
Cc1ccc(SCC(=O)OCC(=O)N(C)C2CCS(=O)(=O)C2)cc1C (stereo not drawn),-4.5,-0.9,/,-16.6,3.5,/,/
CC1(C(=O)NS(=O)(=O)C2CC2)CCCN(C(=O)c2ccccc2OC(F)(F)F)C1 (stereo not drawn),/,2.9,/,/,/,/,/
Cc1cccc(CNc2ncnc3ccc(-c4ccoc4)cc23)c1,-15.7,2.5,/,1.3,78.8*,64.2*,23.8
Cc1nc(Sc2ccc(Br)cc2)c(C#N)c(C)c1[N+](=O)[O-],0.5,-0.6,-7.4,83.5*,52.9*,31.6,/
O=S(=O)(Nc1cc(S(=O)(=O)N2CCOCC2)ccc1NCC1CCCO1)c1ccccc1F (stereo not drawn),0.0,-0.6,/,/,11.7,/,/
COC(=O)c1ccc2c(=O)n(CCCCCC(=O)N3CCN(c4ccc(F)cc4)CC3)c(=O)[nH]c2c1,-3.3,12.0,-11.4,-5.3,67.1*,35.3,/
Cc1ncc(CO)c2cc(C(=O)Nc3cccc(F)c3)c(=Nc3cccc(C(N)=O)c3)oc12,12.9,0.7,-1.3,3.0,22.9,/,/
Cc1ccc(CS(=O)(=O)c2ncc(Cl)c(C(=O)Nc3ccc(OC(F)F)cc3)n2)cc1,41.4,-4.3,-1.7,105.1*,91.3*,86.1*,53.7*
CC(C)NC(NC(=O)/C=C/c1ccccc1)C(Cl)(Cl)Cl (stereo not drawn),2.8,-1.3,13.9,/,15.5,/,/
CC(C)C[C@H](NC(=O)[C@H](Cc1ccccc1)n1c(=O)[nH]c2ccccc2c1=O)C(=O)N1CCC[C@H]1C(=O)O,-1.8,-2.6,-2.1,5.2,26.4,/,/
